# This is part of a sample that, as a whole, favours compounds with a hit. Of some 79,000 tested, about 15% had one in any assay. Values without a mark were called inactive. The source made the active and inactive calls. No stated cut-off is given here; in the data, active means growth inhibition above about 70%; inactive means the rest.
# Test: NCI Yeast Anticancer Drug Screen. Data for the rad50 strain (AID 155);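 further: 0% = growth of vehicle-only cultures of the same strain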
# Details: S. cerevisiae rad50 strain growth inhibition; at 50.0 µM; stronger effect = higher value
# How it was run: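 Vehicle-treated cultures provide the reference for the growth inhibition reported for compound-exposed, repair-deficient yeast.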
row,SMILES,growth inhibition
1,CC(=O)CC(C)=O,-7.2%
2,CCCCCCCCCCCCP(=O)(O)OCC(N)C(=O)O (stereo not given),-0.9%
3,COc1ccc(C)cc1C(CC(=O)O)CC(=O)N(CCCl)CCCl (stereo not given),39.6%
4,COc1ccc2c(c1OC(C)=O)C1=CC(=O)CCC13CCNC3C2 (stereo not given),15.8%
5,N#CCC#N,-3.7%
6,NC(=O)c1cccc([As]=O)c1 (stereo not given),-11.4%
7,[Cl][Rh]([Cl])([Cl])[Cl].[NH-]CC[NH-],17.2%
8,CC(C)NC(=O)C(Cl)CCl (stereo not given),13.7%
9,CC1=C2C(=O)C(C)(C)C=C2C(=O)[C@](C)(O)C12CC2,66.4%
10,COc1ccc(N=NC(=O)NC(CC(C)C)C(=O)NC(C)C(=O)O)cc1 (stereo not given),-11.8%
11,C1CC[N-]CC1.C1CC[N-]CC1.[Cl][Pt+2]([Cl])([Cl])[Cl],4.65%
12,O=C(O)Cc1ccc2c(c1)OCO2,20.9%
13,CC1OC(=O)C(C(C)C)NC(=O)C(C(C)C)OC(=O)C(C(C)C)NC(=O)C(C)OC(=O)C(C(C)C)NC(=O)C(C(C)C)OC(=O)C(C(C)C)NC(=O)C(C)OC(=O)C(C(C)C)NC(=O)C(C(C)C)OC(=O)C(C(C)C)NC1=O (stereo not given),31.9%
14,CCCCCC(N)CC(=O)O (stereo not given),8.95%
15,CCOP(=O)(O)C1CCCC(C)[N-]1.CCOP(=O)(O)C1CCCC(C)[N-]1.[Cu+2] (stereo not given),49.4%
16,COc1ccn(C)c(=O)c1C#N,3.15%
17,Cc1ccc(-c2cc(C)n(C)[n+]2C)cc1,8.05%
18,Clc1ccc([C@H]2N[C@@H]2c2ccccn2)cc1,11.2%
19,Oc1ccc(Nc2ncnc3nc[nH]c23)cc1CN(CCCl)CCCl,-5.85%
20,CC1=C(C)C(=O)O[C@@H]([C@](C)(O)[C@]2(O)CC[C@@]3(O)[C@@H]4C[C@H]5O[C@]56CC=CC(=O)[C@]6(C)[C@H]4CC[C@]23C)C1,45.1%

row,SMILES,growth inhibition
1,COc1cc(/C=C(\C)[N+](=O)[O-])cc(OC)c1,18.9%
2,N.N.N.N.O=N[O-].O=N[O-].[Cl-].[Co+3],4.25%
3,O=C(CI)NCCNC(=O)CI,11.1%
4,C=C1CC2C3CC=C4CC(OC(C)=O)CCC4(C)C3CCC2(C)C1=O (stereo not given),31.7%
5,CCOP1(=O)C=C(C)C(Cl)=C(C)C1 (stereo not given),26.9%
6,Nc1ccc(C(=O)O)cc1[As](O)O,-15.1%
7,C1CCC(NC2CCCC2)CC1,18%
8,CCOC(=O)c1cc2c(cn1)[nH]c1ccccc12,41.2%
9,CCc1cc(C)cc2[n+]1CC=C2C,6.45%
10,CCOP(=S)(OCC)Oc1ccc2c(c1)OC(=O)C1(Cl)C2(C)C2(Cl)C(=O)Oc3cc(OP(=S)(OCC)OCC)ccc3C12C (stereo not given),10.2%
11,CC(=O)CCNC1(c2ccccc2)CCCCC1,3.6%
12,O=P(Oc1ccccc1)(Oc1ccccc1)C(O)c1ccccc1 (stereo not given),11.2%
13,CCC1CC[N-]CC1.CCC1CC[N-]CC1.CCC1CC[N-]CC1.CCC1CC[N-]CC1.N#C[S-].N#C[S-].[Co],23.1%
14,COc1ccc2c(c1OC)C13CCN(C)C(C2)C12C=CC(=O)C3c1c(OC)ccc(OC)c12 (stereo not given),37.4%
15,O=C(O)C(CP(=O)(O)O)=C(Cl)Cl,-21.4%
16,O=C(O)C(Cl)C(=O)O,-4.4%
17,O[As](O)O.S=C(S)c1ccccc1S,7.55%
18,CC1(c2cccc(N(CCCl)CCCl)c2)NC(=O)NC1=O (stereo not given),25.1%
19,N#Cc1ccc(C(Cl)(Cl)Cl)cc1,1.5%
20,[C-]#[O+].[C-]#[O+].[C-]#[O+].[CH3][Sn]([c]1ccccc1)[c]1ccccc1.[W].[c-]1[c-][c-][cH-][c-]1,98.2% (active)

# Test: NCI Yeast Anticancer Drug Screen. Data for the mec2-1 strain (AID 157)
# Details: S. cerevisiae mec2-1 strain, at 50.0 µM, stronger effect = higher value
# How it was run: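 Test agents were screened against the mec2-1 yeast strain, with defined DNA repair or cell cycle alteration. Growth was scored as inhibition against vehicle-only controls.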
row,SMILES,growth inhibition
1,CC(=O)CC(C)=O,3.8%
2,CCCCCCCCCCCCP(=O)(O)OCC(N)C(=O)O (stereo not given),-21.6%
3,COc1ccc(C)cc1C(CC(=O)O)CC(=O)N(CCCl)CCCl (stereo not given),-2.45%
4,COc1ccc2c(c1OC(C)=O)C1=CC(=O)CCC13CCNC3C2 (stereo not given),6.7%
5,N#CCC#N,-3.95%
6,NC(=O)c1cccc([As]=O)c1 (stereo not given),17.4%
7,[Cl][Rh]([Cl])([Cl])[Cl].[NH-]CC[NH-],15%
8,CC(C)NC(=O)C(Cl)CCl (stereo not given),8.9%
9,CC1=C2C(=O)C(C)(C)C=C2C(=O)[C@](C)(O)C12CC2,47.1%
10,COc1ccc(N=NC(=O)NC(CC(C)C)C(=O)NC(C)C(=O)O)cc1 (stereo not given),-26.4%
11,C1CC[N-]CC1.C1CC[N-]CC1.[Cl][Pt+2]([Cl])([Cl])[Cl],-10.3%
12,O=C(O)Cc1ccc2c(c1)OCO2,-0.35%
13,CC1OC(=O)C(C(C)C)NC(=O)C(C(C)C)OC(=O)C(C(C)C)NC(=O)C(C)OC(=O)C(C(C)C)NC(=O)C(C(C)C)OC(=O)C(C(C)C)NC(=O)C(C)OC(=O)C(C(C)C)NC(=O)C(C(C)C)OC(=O)C(C(C)C)NC1=O (stereo not given),38.8%
14,CCCCCC(N)CC(=O)O (stereo not given),-21.1%
15,CCOP(=O)(O)C1CCCC(C)[N-]1.CCOP(=O)(O)C1CCCC(C)[N-]1.[Cu+2] (stereo not given),33.6%
16,COc1ccn(C)c(=O)c1C#N,0.3%
17,Cc1ccc(-c2cc(C)n(C)[n+]2C)cc1,7.05%
18,Clc1ccc([C@H]2N[C@@H]2c2ccccn2)cc1,16.1%
19,Oc1ccc(Nc2ncnc3nc[nH]c23)cc1CN(CCCl)CCCl,-5.8%
20,CC1=C(C)C(=O)O[C@@H]([C@](C)(O)[C@]2(O)CC[C@@]3(O)[C@@H]4C[C@H]5O[C@]56CC=CC(=O)[C@]6(C)[C@H]4CC[C@]23C)C1,64.7%

row,SMILES,growth inhibition
1,COc1cc(/C=C(\C)[N+](=O)[O-])cc(OC)c1,16.1%
2,N.N.N.N.O=N[O-].O=N[O-].[Cl-].[Co+3],16.1%
3,O=C(CI)NCCNC(=O)CI,16.2%
4,C=C1CC2C3CC=C4CC(OC(C)=O)CCC4(C)C3CCC2(C)C1=O (stereo not given),13.8%
5,CCOP1(=O)C=C(C)C(Cl)=C(C)C1 (stereo not given),8.35%
6,Nc1ccc(C(=O)O)cc1[As](O)O,-4.05%
7,C1CCC(NC2CCCC2)CC1,47.1%
8,CCOC(=O)c1cc2c(cn1)[nH]c1ccccc12,34.2%
9,CCc1cc(C)cc2[n+]1CC=C2C,5.1%
10,CCOP(=S)(OCC)Oc1ccc2c(c1)OC(=O)C1(Cl)C2(C)C2(Cl)C(=O)Oc3cc(OP(=S)(OCC)OCC)ccc3C12C (stereo not given),4.75%
11,CC(=O)CCNC1(c2ccccc2)CCCCC1,2.95%
12,O=P(Oc1ccccc1)(Oc1ccccc1)C(O)c1ccccc1 (stereo not given),3.55%
13,CCC1CC[N-]CC1.CCC1CC[N-]CC1.CCC1CC[N-]CC1.CCC1CC[N-]CC1.N#C[S-].N#C[S-].[Co],16.9%
14,COc1ccc2c(c1OC)C13CCN(C)C(C2)C12C=CC(=O)C3c1c(OC)ccc(OC)c12 (stereo not given),6.95%
15,O=C(O)C(CP(=O)(O)O)=C(Cl)Cl,12.3%
16,O=C(O)C(Cl)C(=O)O,-7.8%
17,O[As](O)O.S=C(S)c1ccccc1S,-13%
18,CC1(c2cccc(N(CCCl)CCCl)c2)NC(=O)NC1=O (stereo not given),27.4%
19,N#Cc1ccc(C(Cl)(Cl)Cl)cc1,-17.6%
20,[C-]#[O+].[C-]#[O+].[C-]#[O+].[CH3][Sn]([c]1ccccc1)[c]1ccccc1.[W].[c-]1[c-][c-][cH-][c-]1,99.3% (active)
